# Laboratory results as given in publication PMC8384837, “Expanding the binding specificity for RNA recognition by a PUF domain”.
# How the values were obtained:
# Experiment in all cases: yeast three-hybrid, YBZ-1, SC-Leu-His + 0.5 mM 3-AT, 4 days
# Settings in all cases: tags: N-Gal4 AD-HA kept; label: inside an RPR1-promoter hybrid RNA with tandem MS2 sites; ssRNA
# PUM1 PUF domain R3-RCD = PUM1 PUF domain R3-RCD (Homo sapiens, UniProt Q14671 828-1176, C935R;R936C;Q939D)
# Summary of the method: (§1)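 Pumilio-1 PUF domain libraries, randomized at the three base-contacting residues of each repeat, were co-expressed with matching RNA elements from a centromeric plasmid in strain YBZ-1, which carries a LexA–MS2 coat fusion and a HIS3 reporter. Transformants grew for four days on SC-Leu (input) or on SC-Leu-His + 0.5 mM 3-AT (selection), and the repeat regions were PCR-amplified and Illumina-sequenced. The interaction score is the log change in variant frequency from input to selection. That logarithm is base 2, with a pseudocount of 1 where a variant was absent.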
# PUM1 PUF domain R3-VRS = PUM1 PUF domain R3-VRS (Homo sapiens, UniProt Q14671 828-1176, C935V;Q939S)
# Summary of the method: as §1
# PUM1 PUF domain R4-FNI = PUM1 PUF domain R4-FNI (Homo sapiens, UniProt Q14671 828-1176, N971F;H972N;Q975I)
# Summary of the method: as §1
# PUM1 PUF domain R4-MFN = PUM1 PUF domain R4-MFN (Homo sapiens, UniProt Q14671 828-1176, N971M;H972F;Q975N)
# Summary of the method: as §1
# PUM1 PUF domain R6-IWK = target: T1, PUM1 PUF domain R6-IWK (Homo sapiens, UniProt Q14671 828-1176, N1043I;Y1044W;Q1047K)
# T1 sequence: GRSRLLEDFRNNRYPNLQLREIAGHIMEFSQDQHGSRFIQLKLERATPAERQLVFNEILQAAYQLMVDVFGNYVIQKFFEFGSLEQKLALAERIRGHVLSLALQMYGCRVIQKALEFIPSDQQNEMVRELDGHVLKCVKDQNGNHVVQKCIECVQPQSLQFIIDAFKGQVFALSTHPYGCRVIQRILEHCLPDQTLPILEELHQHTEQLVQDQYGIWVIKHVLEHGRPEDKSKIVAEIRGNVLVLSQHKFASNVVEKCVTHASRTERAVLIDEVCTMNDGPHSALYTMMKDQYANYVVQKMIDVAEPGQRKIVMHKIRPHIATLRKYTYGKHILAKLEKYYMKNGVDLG
# Summary of the method: as §1
# PUM1 PUF domain R7-TVV = PUM1 PUF domain R7-TVV (Homo sapiens, UniProt Q14671 828-1176, S1079T;N1080V;E1083V)
# Summary of the method: as §1
# PUM1 PUF domain R1-GYK = PUM1 PUF domain R1-GYK (Homo sapiens, UniProt Q14671 828-1176, S863G;R864Y;Q867K)
# Summary of the method: as §1
# PUM1 PUF domain R1-RLV = PUM1 PUF domain R1-RLV (Homo sapiens, UniProt Q14671 828-1176, S863R;R864L;Q867V)
# Summary of the method: as §1
# PUM1 PUF domain R5-NVA = PUM1 PUF domain R5-NVA (Homo sapiens, UniProt Q14671 828-1176, C1007N;R1008V;Q1011A)
# Summary of the method: as §1
sequence,measurement,setting,value
GGCUAGAACUAGUGGAUCCCCCGGCGCCCGGCGGCUCGAGCCCGGGUAAGUGUAAUUAGUCUGCAUGCCGCCGGGCGCCAUGCCUGCAGGUCGACUCUAGAAAACAUG,binding signal,PUM1 PUF domain R3-RCD,3.1 log2 enrichment (interaction score)
GGCUAGAACUAGUGGAUCCCCCGGCGCCCGGCGGCUCGAGCCCGGGUAAGUGUAAGUAGUCUGCAUGCCGCCGGGCGCCAUGCCUGCAGGUCGACUCUAGAAAACAUG,binding signal,PUM1 PUF domain R3-RCD,2.53 log2 enrichment (interaction score)
same,binding signal,PUM1 PUF domain R3-VRS,0.45 log2 enrichment (interaction score)
GGCUAGAACUAGUGGAUCCCCCGGCGCCCGGCGGCUCGAGCCCGGGUAAGUGUAUAUAGUCUGCAUGCCGCCGGGCGCCAUGCCUGCAGGUCGACUCUAGAAAACAUG,binding signal,PUM1 PUF domain R4-FNI,2.63 log2 enrichment (interaction score)
GGCUAGAACUAGUGGAUCCCCCGGCGCCCGGCGGCUCGAGCCCGGGUAAGUGUAAAUAGUCUGCAUGCCGCCGGGCGCCAUGCCUGCAGGUCGACUCUAGAAAACAUG,binding signal,PUM1 PUF domain R4-MFN,2.97 log2 enrichment (interaction score)
same,binding signal,PUM1 PUF domain R3-VRS,3.88 log2 enrichment (interaction score)
same,binding signal,PUM1 PUF domain R6-IWK,2.18 log2 enrichment (interaction score)
GGCUAGAACUAGUGGAUCCCCCGGCGCCCGGCGGCUCGAGCCCGGGUAAGUUUAAAUAGUCUGCAUGCCGCCGGGCGCCAUGCCUGCAGGUCGACUCUAGAAAACAUG,binding signal,PUM1 PUF domain R7-TVV,3.71 log2 enrichment (interaction score)
GGCUAGAACUAGUGGAUCCCCCGGCGCCCGGCGGCUCGAGCCCGGGUAAGUGUAAAUCGUCUGCAUGCCGCCGGGCGCCAUGCCUGCAGGUCGACUCUAGAAAACAUG,binding signal,PUM1 PUF domain R1-GYK,5.06 log2 enrichment (interaction score)
same,binding signal,PUM1 PUF domain R1-RLV,2.36 log2 enrichment (interaction score)
GGCUAGAACUAGUGGAUCCCCCGGCGCCCGGCGGCUCGAGCCCGGGUAAGUGUAAAUGGUCUGCAUGCCGCCGGGCGCCAUGCCUGCAGGUCGACUCUAGAAAACAUG,binding signal,PUM1 PUF domain R1-GYK,0.96 log2 enrichment (interaction score)
GGCUAGAACUAGUGGAUCCCCCGGCGCCCGGCGGCUCGAGCCCGGGUAAGUGAAAAUAGUCUGCAUGCCGCCGGGCGCCAUGCCUGCAGGUCGACUCUAGAAAACAUG,binding signal,PUM1 PUF domain R6-IWK,5.15 log2 enrichment (interaction score)
GGCUAGAACUAGUGGAUCCCCCGGCGCCCGGCGGCUCGAGCCCGGGUAAGUGUAAAUUGUCUGCAUGCCGCCGGGCGCCAUGCCUGCAGGUCGACUCUAGAAAACAUG,binding signal,PUM1 PUF domain R1-RLV,2.9 log2 enrichment (interaction score)
GGCUAGAACUAGUGGAUCCCCCGGCGCCCGGCGGCUCGAGCCCGGGUAAGUGUUAAUAGUCUGCAUGCCGCCGGGCGCCAUGCCUGCAGGUCGACUCUAGAAAACAUG,binding signal,PUM1 PUF domain R5-NVA,3.11 log2 enrichment (interaction score)
